# Assay outcomes (PubChem BioAssay)
# Rows were chosen to be rich in hits. Some 2.5% of all compounds tested hit in one or more screens of this group.
# WRN helicase inh: blocks human WRN helicase; Q14191; WRN helicase unwinding, fluorescent forked duplex, kinetic; Potency, µM (titrated, usually from 114 µM), for the others: at the top dose activity change, negative = inhibition, most hits filed as inhibitors; actives 0.46% (n = 360,000); AID 651768; note: % is set by controls: 0 for no effect and ±100 for the full control effect; nearly all actives have a fitted effect of over 55% in size
# Target sequence (Q14191 whole entry, looked up): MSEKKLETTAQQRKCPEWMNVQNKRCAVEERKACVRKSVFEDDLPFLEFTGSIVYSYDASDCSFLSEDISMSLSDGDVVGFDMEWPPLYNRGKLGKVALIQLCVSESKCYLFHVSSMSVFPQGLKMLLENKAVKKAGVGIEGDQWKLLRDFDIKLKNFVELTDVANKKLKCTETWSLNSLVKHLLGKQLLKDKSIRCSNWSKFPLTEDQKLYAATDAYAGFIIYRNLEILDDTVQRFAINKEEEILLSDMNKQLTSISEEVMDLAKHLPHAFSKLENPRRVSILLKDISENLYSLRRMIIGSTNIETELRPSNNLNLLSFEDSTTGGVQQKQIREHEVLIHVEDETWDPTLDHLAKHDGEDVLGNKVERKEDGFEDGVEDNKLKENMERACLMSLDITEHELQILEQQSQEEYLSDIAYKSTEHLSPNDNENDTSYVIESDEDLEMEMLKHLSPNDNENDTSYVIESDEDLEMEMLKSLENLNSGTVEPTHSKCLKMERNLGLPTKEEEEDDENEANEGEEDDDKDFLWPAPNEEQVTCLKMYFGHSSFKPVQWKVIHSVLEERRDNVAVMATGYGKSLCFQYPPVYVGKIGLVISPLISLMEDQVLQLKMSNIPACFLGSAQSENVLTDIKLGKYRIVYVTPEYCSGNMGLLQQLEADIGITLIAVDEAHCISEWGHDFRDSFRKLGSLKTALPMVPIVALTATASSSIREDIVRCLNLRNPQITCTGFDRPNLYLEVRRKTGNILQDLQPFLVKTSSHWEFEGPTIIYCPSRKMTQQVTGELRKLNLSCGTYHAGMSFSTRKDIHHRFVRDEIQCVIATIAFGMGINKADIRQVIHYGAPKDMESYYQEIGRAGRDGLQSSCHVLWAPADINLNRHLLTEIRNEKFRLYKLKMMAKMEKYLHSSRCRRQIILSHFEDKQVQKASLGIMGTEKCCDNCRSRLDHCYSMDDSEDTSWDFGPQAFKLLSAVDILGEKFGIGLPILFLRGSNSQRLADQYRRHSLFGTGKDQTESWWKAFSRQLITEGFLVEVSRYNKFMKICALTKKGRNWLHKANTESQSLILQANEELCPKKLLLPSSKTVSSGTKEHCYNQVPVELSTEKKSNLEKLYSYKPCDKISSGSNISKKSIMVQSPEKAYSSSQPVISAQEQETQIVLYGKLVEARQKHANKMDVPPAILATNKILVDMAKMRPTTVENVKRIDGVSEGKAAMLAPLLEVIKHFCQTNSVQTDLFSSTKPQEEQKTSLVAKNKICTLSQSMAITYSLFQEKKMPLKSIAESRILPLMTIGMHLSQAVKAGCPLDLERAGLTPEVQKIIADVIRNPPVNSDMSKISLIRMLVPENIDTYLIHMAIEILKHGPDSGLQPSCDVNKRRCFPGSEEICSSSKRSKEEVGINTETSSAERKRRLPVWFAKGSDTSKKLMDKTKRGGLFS
#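 Primary qHTS, 1536-well format. 20 nM WRN + compound, 15 min RT; start with 100 nM forked fluorophore/quencher duplex, 2 mM ATP (final); kinetic read ex 525/em 598 nm.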
# POLH inh: blocks human DNA polymerase eta activity; Q9Y253; recombinant Pol eta, fluorescent DNA replication assay; Potency, µM (highest dose often 114 µM), inactives show top-dose activity change, negative = inhibition, usual class: inhibitors; actives 1.2% (n = 390,000); AID 588591; note: % is set by controls: 0 for no effect and ±100 for the full control effect
#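 Pol eta (10 nM) was preincubated with compounds for 15 min at room temperature, after which fluorescent replication substrate (50 nM final) was added to start the reaction. Fluorescence was read kinetically at 0 and 10 min.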
# L3MBTL1 block: blocks human L3MBTL1. AID 485360. Q9Y468. AlphaScreen L3MBTL1–H3K9me1 peptide binding. Potency, µM (top dose mostly 57.1 µM), for inactives: at the highest dose activity, negative = inhibition, usual class: inhibitors. actives 0.66% (n = 230,000); note: % is set by controls: 0 for no effect and ±100 for the full control effect; nearly all actives have a fitted effect of over 60% in size
#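 L3MBTL1 50 nM + b-AHA-H3(1-15)K9me1 75 nM, 30 min RT; compound added, 30 min RT; streptavidin donor/Ni-chelate acceptor beads 10 ug/mL each final, 30 min RT dark; AlphaScreen read.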
# POLI inh: inhibitors of human DNA polymerase iota; Potency, µM (titrated, usually from 115 µM), for the others: top-dose activity, negative = inhibition, usual class: inhibitors; actives 1% (n = 390,000); Pol iota fluorescent replication assay, 10 min; AID 588590
#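 Pol iota at 10 nM preincubated 15 min with compounds at room temperature; reaction started with fluorescent substrate, 50 nM final. Fluorescence read kinetically at 0 and 10 min; buffer-only wells as negative control.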
# Pol kappa inh: DNA polymerase kappa (human) inhibition. Q9UBT6. purified Pol kappa, fluorescent DNA synthesis assay, 10 min. Potency, µM (series often up to 107 µM), inactives show at the highest dose activity, negative = inhibition, most hits filed as inhibitors. actives 0.53% (n = 400,000); note: % is set by controls: 0 for no effect and ±100 for the full control effect
#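 10 nM Pol kappa was preincubated with compounds for 15 min at room temperature. Reaction started with 50 nM (final) substrate. Fluorescence read kinetically at 0 and 10 min.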
# POLB inh: blocks human DNA polymerase beta activity; P06746; Pol beta primer extension/strand displacement, fluorescence kinetic; Potency, µM (highest dose often 114 µM), for inactives: at the top dose activity change, negative = inhibition, actives largely listed as inhibitors; actives 1.3% (n = 340,000); note: % is set by controls: 0 for no effect and ±100 for the full control effect
#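 Curves were derived by four-parameter Hill fits of normalized qHTS data. The kinetic fluorescent primer-extension read was taken at 0 and 10 min after 50 nM substrate, following a 15 min room-temperature preincubation of 10 nM enzyme with compounds.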
# * = called active by the depositor; ? = inconclusive; . = no result shown; [ ] = another dose, or the depositor's remark. Calls come from the whole dose curve; as a rule, active = well fitted curve in the direction sought with a large enough effect; inconclusive = small, poorly fitted or top-dose-only effect, or another doubt; inactive = no such curve, though single readings can be large; an effect the other way counts as inactive or inconclusive. Potency is the fitted concentration of half-maximal effect.
SMILES,WRN helicase inh,POLH inh,L3MBTL1 block,POLI inh,Pol kappa inh,POLB inh
COc1cccc(Cl)c1NC(=O)N1CCN(c2cc(C)nc3ccccc23)CC1,-12%,-20%,.,137%,1%,3%
Cc1cccc(C(=O)Nc2ccc(C(=O)N/N=C/c3ccc4c(c3)OCO4)cc2)c1,7%,-9%,.,1%,-2%,35µM*
COc1ccc(S(=O)(=O)Nc2ccccc2C(=O)NCc2ccco2)cc1,-9%,-15%,-8%,?,-1%,-14%
CCC(=O)NC1=C(NC(C)c2ccccc2)C(=O)c2ccccc2C1=O (stereo not drawn),4%,-1%,.,42%,-2%,7%
N#C/C(=C\c1ccc(OCc2ccc(Cl)cc2Cl)cc1)c1nc2ccccc2[nH]1,.,-12%,.,43%,-12%,11%
CCc1ccccc1NC(=O)CN1CCN(C(=O)c2ccc(OCc3cn4ccccc4n3)cc2)CC1,-7%,-18%,2%,22%,-7%,.
Cc1cccc(/C(N)=N/OC(=O)c2cccnc2)c1,-2%,-6%,16%,15%,-1%[60.1 µM],3%
CCn1c(CSc2nccn2C)nc2cc(C(=O)O)ccc21,79µM*,?,-5%,?,-3%,-16%
Cc1ccn(C(C)CC(=O)N2CCc3ccccc32)n1 (stereo not drawn),-3%,-4%,.,-4%,4%,50%
COc1ccc(C(=O)CSc2nnc(-c3cc(C)on3)o2)cc1,-11%,-10%,-13%,-25%,-29%,11µM*
COc1cc(C(=O)NS(=O)(=O)c2ccccc2C)ccc1Cc1cn(C)c2ccc(NC(=O)OC3CCCC3)cc12,.,.,.,.,?,56µM*
N#Cc1ccc(-c2nc3ccccc3nc2-c2ccccc2)cc1C#N,0%,-11%,2%,17%,-11%,31%
N#Cc1ccc(-c2cccnc2)nc1SCC(=O)Nc1sc2c(c1C#N)CCC2,-1%[11.6 µM],79µM*,-11%,14µM*,79µM*,?
C=C(C)C(=O)Nc1cccc(C2=NOC3(C2)C[C@@H](C(N)=O)N(C(=O)c2ccc(Cl)cc2)C3)c1 (stereo partly drawn),45µM*,4.5µM*,.,35µM*,35µM*,8.9µM*
O=[N+]([O-])c1ccc2nc(-c3ccccc3)n(OCc3ccc(Cl)cc3)c2c1,-15%[57.1 µM],16µM*,-23%,-5%,?,28µM*
Cc1ccccc1/C=C1\Oc2ccccc2C1=O,-5%,-12%,-4%,-19%,7%,.
O=C(O)c1cccc(S(=O)(=O)Nc2cc(Cl)ccc2Cl)c1,-6%,0%,1%,6%,1%,-25%
CN(Cc1ccccc1)C(=O)c1c[nH]c2ccc(S(=O)(=O)Nc3ccccc3F)cc2c1=O,.,?,.,-32%,?,25µM*
COC(=O)c1cccc(-c2ccc(C(c3c(C)[nH][nH]c3=O)c3c(C)[nH][nH]c3=O)o2)c1,?,-5%,-16%,7.1µM*,-7%,?
Cc1ccc(OCCn2nnc3sc4c(c3c2=O)CCC(C(C)(C)C)C4)cc1 (stereo not drawn),.,.,.,-11%,-13%,22µM*
CCOC(=O)N(C)C[C@H]1OCc2cnnn2CCCC(=O)N([C@@H](C)CO)C[C@H]1C,-3%,-18%,.,.,.,.
CCCC[C@]12Cc3cc(C#N)ccc3C(O1)c1c(c3cc(F)ccc3oc1=O)O2,.,.,.,.,.,1%[22.9 µM]
CCCCC(=O)NCCc1ccc(S(N)(=O)=O)cc1,-2%,-13%,-3%,-2%,-18%,-15%
COc1ccccc1N1CCN(S(=O)(=O)c2c(C)sc3ncn(CC(=O)Nc4cccc(Cl)c4)c(=O)c23)CC1,.,-23%,.,30%,-16%,3%
COc1cc(=O)n(C)c2c(OC[C@@H](O)C(C)(C)O)cccc12,.,.,.,.,-3%[12 µM],.
SMILES,WRN helicase inh,POLH inh,L3MBTL1 block,POLI inh,Pol kappa inh,POLB inh
O=C(CNS(=O)(=O)c1ccc(Br)cc1Cl)OCC(=O)c1ccc[nH]1,-30%,-15%,-3%,48%,-23%,.
CC(=O)NC12CC3CC(C1)CC(C(=O)Nc1ccc(C)c(S(=O)(=O)N4CCCCCC4)c1)(C3)C2,3%,-22%,.,1%,-13%,.
Cc1cc(=O)c2c(O)c3c(O)cc(O)c4c5c(O)cc(O)c6c(O)c7c(=O)cc(C)c8c1c2c(c34)c(c65)c78,.,.,.,.,10µM*,.
O=S(=O)(c1ccc(Oc2ccc(-c3nnco3)cc2)nc1)N1CCC(Cc2ccccc2)CC1,5%,45µM*,-2%[11.4 µM],-6%,-15%,?
C/C(=N\NC(=O)c1cc(O)ccc1O)c1cccc(NC(=O)c2ccc(Cl)cc2)c1,40µM*,22µM*,.,20µM*,50µM*,45µM*
O=S(=O)(c1ccc(-c2nnco2)cc1)N1CCCCC1,3%,-19%,.,-5%,-1%,1%
COc1ccc(C(=O)Oc2ccc(/C=N/Nc3ccc(Cl)c(C(=O)O)c3)cc2OC)cc1,-20%,79µM*,.,9%,-28%,?
Cc1ccc(S(=O)(=O)NC(=O)c2cc(C)n(-c3cc(S(=O)(=O)N4CCOCC4)ccc3N3CCCC3)c2C)cc1,-11%,89µM*,.,?,-25%,?
COc1ccc(/C=N/c2nc3ccccc3n2C)cc1OC,-1%,-13%,-3%,19%,1%,79µM*
CCOC(=O)c1c(-n2c(C)cc(C=O)c2C)sc2c1CCCC2,-5%,-12%,-4%,0%,-12%,-20%
COc1ccc(-c2c(C)nn3c(N4CCN(c5ccccc5F)CC4)cc(C)nc23)cc1OC,.,0%,.,8%,-11%,5%
Cc1ccccc1Nc1c(-c2ccc(Cl)s2)nc2c(C)cccn12,.,-15%,.,-39%,-24%,11µM*
CCC(Sc1nc2ccccc2c2nc(CCn3cncc3C)nn12)C(=O)Nc1cccc(OC)c1 (stereo not drawn),.,-14%,.,23%,-4%[60.1 µM],50µM*
Cc1cn(C2OC(CC(=O)Oc3ccccc3)C(O)C2O)c(=O)[nH]c1=O (stereo not drawn),-1%,-11%,.,14%,2%,.
CN(CC(=O)Nc1ccc2c(c1)OCO2)S(=O)(=O)c1ccc2c(c1)CCC(=O)N2,-4%,-17%,.,6%,-10%,4%
O=C(CCc1nc2sc3c(c2c(=O)[nH]1)CCCC3)Nc1cccc(Cl)c1,-20%,13µM*,-15%,79µM*,-32%,.
O=P(O)(O)OC(CO)CO,.,.,.,.,6%[60.1 µM],.
COc1cc(/C=C2\SC(=S)N(C(C(=O)O)c3ccccc3)C2=O)ccc1O (stereo not drawn),50µM*,?,0%,28µM*,-35%,?
